Screening results (PubChem)
Anthrax LF inh2 = inhibitors of Bacillus anthracis lethal factor protease; P15917; multiplex microsphere protease cleavage assay, LF; inhibition, % at 10 µM; 0.12% of 360,000 active; AID 588501
BoNT-A LC inh2 = blocks Botulinum neurotoxin A light chain protease. multiplex microsphere protease substrate cleavage, flow cytometry. inhibition, % at 10 µM. 0.17% of 360,000 active. AID 588499
Bead autofluor = counter-screen for toxin protease inhibitors: compound fluorescence | compound autofluorescence counterscreen, microsphere flow cytometry; hits give high values | fluorescence intensity (test concentration not listed) | 3.1% of 360,000 active | AID 624483; in the data active = fluorescence intensity above about 16000
MazF activator = increases E. coli MazEF RNase cleavage of RNA; P0AE70; FAM/BHQ RNA-DNA oligo cleavage fluorescence, 5 h; activation, % at 20 µM; 0.32% of 350,000 active; AID 504720; in the data active = activation above about 50%
Target sequence (P0AE70 whole entry, looked up): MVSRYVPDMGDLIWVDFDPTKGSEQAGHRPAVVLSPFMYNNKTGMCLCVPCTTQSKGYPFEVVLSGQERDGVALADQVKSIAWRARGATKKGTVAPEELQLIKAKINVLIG
SSB-PriA inh = K. pneumoniae PriA-SSBct interaction inhibition. AlphaScreen SSBct-PriA binding, biotinylated peptide. inhibition, % at 33 µM. 0.6% of 430,000 active; in the data active = inhibition mostly above about 37%, no sharp cut-off; inactive = mostly below about 20%
BoNT-F LC inh = blocks Botulinum neurotoxin F light chain protease. Multiplex microsphere protease cleavage assay, flow cytometry. inhibition, % at 10 µM. 0.22% of 360,000 active; in the data active = inhibition above about 35%, passing the limit was not always enough
Numbers stand for hits; . = inactive; ? = inconclusive; / = not tested or not shown. Most compounds without a hit are left out; they make up all but 3.3% or so of the library. Cut-off read from the data, not from the text of the source, unless noted: active = inhibition above about 30%; inconclusive = no clear call, values can overlap the other calls; inactive = below that.

SMILES	Anthrax LF inh2	BoNT-A LC inh2	Bead autofluor	MazF activator	SSB-PriA inh	BoNT-F LC inh
COc1ccc(C)cc1NC(=O)NCCC1=CCCCC1	.	.	21584	.	.	.
O=C(CSC1=NS(=O)(=O)c2ccccc2N1)Nc1ccc2c(c1)OCCO2	/	/	/	/	.	/
Cc1ccc(OCC(=O)NN2C(=O)c3ccccc3C2=O)cc1	.	.	.	.	.	.
CC(C)c1[nH]nc2c1C(c1cccnc1)C(C#N)=C(N)O2 (configuration not stated)	.	.	19924	.	.	.
Nn1c(SC/C=C/c2ccccc2)nnc1-c1ccccn1	.	.	.	.	90	.
Cc1c(Cl)cccc1S(=O)(=O)NCC(O)c1cn(C)c2ccccc12 (configuration not stated)	/	/	/	/	.	/
Cc1ccc(OCc2nc(C#N)c(N3CCC(C)CC3)o2)cc1	/	/	/	/	96	/
CCOc1ccccc1NC(=O)c1ccc(F)c(S(=O)(=O)N2CCC3(CC2)OCCO3)c1	.	?	17156	.	.	.
CC(=O)NCCn1ccc2ccccc21	.	.	.	.	.	.
Cc1ccc(S(=O)(=O)C(CCC(=O)N2CCOCC2)S(=O)(=O)c2ccc(C)cc2)cc1	.	.	16223	.	.	.
Cc1ccc(OCc2nc(C#N)c(N3CCN(Cc4ccccc4)CC3)o2)cc1	.	.	.	.	.	.
Cn1c(=O)c2c(nc(N3CCN(c4ccccn4)CC3)n2Cc2ccccc2Cl)n(C)c1=O	.	?	21245	.	.	.
CCOc1ccc(-c2nc(C#N)c(N3CCN(CC)CC3)o2)cc1	.	?	19650	.	.	.
O=C(CSCC(=O)Nc1nc2ccccc2s1)Nc1nc(-c2cccs2)cs1	/	/	/	/	.	/
Oc1ccc(COCc2ccccc2)c2cccnc12	.	.	.	.	83.8	.
O=C(NCC1(c2ccccc2)CCOCC1)c1ccc(OC(F)(F)F)cc1	/	/	/	/	.	/
O=C(COc1ccc(Br)cc1)Nc1ccccc1N1CCCC1	.	.	.	.	.	.
CCOC(=O)c1c(C)n(C)c2ccc(OCC(O)CN(CC)CC)cc12 (configuration not stated)	.	.	.	.	.	.
O=C(Nc1nc(CCC(=O)N2CCN(c3ccccn3)CC2)cs1)NC1CCCCC1	/	/	/	/	.	/
O=C1NC(=NN=Cc2cccs2)SC1Cc1cccc(Cl)c1 (configuration not stated)	/	/	/	/	.	/
COc1cc(S(=O)(=O)N2CCOCC2)ccc1NC(=O)COC(=O)CC12CC3CC(CC(C3)C1)C2	.	.	24036	.	.	.
COc1ccc(/C=N/Nc2nc(-c3ccc(C)cc3)c(NC(C)=O)s2)cc1OC	36	.	.	.	.	?
COC(CNC(=O)Cc1ccc(S(=O)(=O)C(C)C)cc1)c1ccccc1Cl (configuration not stated)	/	/	/	/	.	/
CN(Cc1ccco1)Cc1ccc(O)c2ncccc12	.	.	.	.	.	.
CCOc1cc(-c2noc(N)c2C#N)cc(OCC)c1OCC	.	.	.	.	.	.
SMILES	Anthrax LF inh2	BoNT-A LC inh2	Bead autofluor	MazF activator	SSB-PriA inh	BoNT-F LC inh
CC1CCCN(CC(O)CN)C1 (configuration not stated)	.	.	17684	.	.	.
Cc1cccc(-n2ncc3c(=O)n4c(nc32)SCC4CC(=O)O)c1 (configuration not stated)	/	/	/	/	.	/
O=C(NC1(C(F)(F)F)C(=O)Nc2c1c(=O)[nH]c(=O)n2-c1ccc(F)cc1)c1cccnc1 (configuration not stated)	.	.	18307	.	.	.
CCCCn1c(SCC(N)=O)nnc1-c1ccco1	.	.	22326	.	.	.
O=C(CN1C(=O)c2ccccc2C1=O)Nc1nc(-c2ccc(Cl)cc2Cl)cs1	/	/	/	/	.	/
COc1ccccc1-c1nnc(SCC(=O)Nc2ccc(S(N)(=O)=O)cc2)n1C	.	.	21773	.	.	.
O=C(NCCC1=CCCCC1)C(=O)NCCC(O)c1cccs1 (configuration not stated)	/	/	/	/	.	/
Cc1cc2c(c(=O)n1Cc1ccc3c(c1)OCO3)C(c1cccnc1)C(C#N)=C(N)O2 (configuration not stated)	.	.	20731	.	.	.
